Whole data set: some 110,000 compounds, median “z-score” near -0.1, cut for the highest 2% near 2. Shown is part of a subset that was picked to be rich in the highest values.
Each molecule was assayed against Metabotropic glutamate receptor 8 (Rattus norvegicus) (UniProt P70579) (assay: mGluR8 Gi/Go-coupled signaling modulation – cell-based, rat, thallium flux, HTS, primary screen (AID 488969)). Details: HEK293 rat mGluR8, GIRK (G protein-gated inwardly rectifying potassium channel) thallium flux, FluoZin2; at 10 µM; stronger effect = higher value; submaximal glutamate (EC20) added with thallium.
Sequence of Metabotropic glutamate receptor 8 (Rattus norvegicus) (P70579 whole entry, looked up): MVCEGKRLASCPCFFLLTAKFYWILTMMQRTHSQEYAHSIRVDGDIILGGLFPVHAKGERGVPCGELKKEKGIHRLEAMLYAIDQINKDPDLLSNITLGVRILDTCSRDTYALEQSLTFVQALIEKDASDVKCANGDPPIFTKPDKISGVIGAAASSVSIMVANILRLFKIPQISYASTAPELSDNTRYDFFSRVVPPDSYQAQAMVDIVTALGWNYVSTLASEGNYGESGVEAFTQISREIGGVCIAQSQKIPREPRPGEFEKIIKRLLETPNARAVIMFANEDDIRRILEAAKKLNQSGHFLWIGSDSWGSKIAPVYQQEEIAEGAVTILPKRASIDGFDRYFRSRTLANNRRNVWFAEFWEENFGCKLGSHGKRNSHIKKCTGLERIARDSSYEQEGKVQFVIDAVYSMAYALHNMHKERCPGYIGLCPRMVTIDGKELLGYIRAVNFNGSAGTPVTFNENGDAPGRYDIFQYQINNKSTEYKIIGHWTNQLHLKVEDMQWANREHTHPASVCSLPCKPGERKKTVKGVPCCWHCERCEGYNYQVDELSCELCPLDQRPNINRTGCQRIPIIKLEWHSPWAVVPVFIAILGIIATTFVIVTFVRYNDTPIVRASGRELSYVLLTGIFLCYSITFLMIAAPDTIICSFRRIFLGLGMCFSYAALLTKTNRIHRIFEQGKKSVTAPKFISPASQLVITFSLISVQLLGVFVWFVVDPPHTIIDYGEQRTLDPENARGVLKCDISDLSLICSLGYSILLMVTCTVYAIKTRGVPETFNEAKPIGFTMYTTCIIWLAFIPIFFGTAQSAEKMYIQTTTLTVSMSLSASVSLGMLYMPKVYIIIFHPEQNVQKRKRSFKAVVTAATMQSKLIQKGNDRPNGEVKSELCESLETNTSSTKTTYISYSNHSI
`COc1cc(C(=O)Nc2ccc(S(=O)(=O)NC(C)(C)C)cc2)cc(OC)c1OC` was tested, and the z-score was -0.258. `COc1ccc(S(=O)(=O)N2CCC(C(=O)NCc3ccccn3)CC2)cc1Cl` gave a z-score of -0.477. Work on `O=C1CC(c2cccc(F)c2)SC(N(c2ccccc2)c2ccccc2)=N1` (centres undefined) yielded a z-score of -0.127. Molecule `CC(C)(C)NC(=O)c1cc(Cl)ccc1[N+](=O)[O-]` has a z-score of -0.172. Molecule `Cn1c(=O)c(-c2ccccc2)nc2ccccc21` has a z-score of -0.27. With `O=S1(=O)CC(N2CCOCC2)c2ccccc21` (centres undefined) the z-score was -0.0158. Molecule `Cc1ccc(-n2c(SCC(N)=O)nnc2-c2ccccn2)cc1C` has a z-score of 0.0328. `CCc1ccc2oc(-c3cccc(N)c3)nc2c1` gave a z-score of -0.135. `CC1CC(C)CN(c2ncnc3c2cnn3Cc2ccc(Cl)cc2)C1` (centres undefined) was tested, and the z-score was -0.714. With `COc1cccc(C2C3=C(CC(C)(C)CC3=O)Nc3cc4c(cc32)OCO4)c1` (centres undefined) the z-score was 2.12. Molecule `FC(F)(F)COc1nc(N2CCCCC2)nc(N2CCNCC2)n1` has a z-score of 2.6. Molecule `COc1ccc(S(=O)(=O)n2nc(C)cc2C)c(C)c1C` has a z-score of -0.246. Molecule `CC(C)Oc1ccc(C2CC(=O)N(c3ccccc3)C2=O)cc1` (centres undefined) has a z-score of 2.33. `COc1ccc(NC(=O)CSc2nc3ccccc3c(=O)n2Cc2cccs2)c(OC)c1` was tested, and the z-score was 0.00897. With `O=C(NCc1ccc2c(c1)OCO2)C1CCCN1C(=O)Nc1cccc(F)c1` (centres undefined) the z-score was 0.725. In the case of `CCCNC(=O)Cc1ccsc1`, the z-score is reported as 0.11. Work on `COc1ccc(NS(=O)(=O)c2ccc(NC(=O)c3ccc(N(C)S(C)(=O)=O)cc3)cc2)c(OC)c1` yielded a z-score of -0.141. Molecule `CCc1ccc(-c2nc(-c3ccncc3)no2)cc1` has a z-score of 2.31. `CC(C)Oc1ccc(OCCCN2CCCCCC2)cc1` was tested, and the z-score was -0.0757. `Cn1c(=O)c2c(nc(SCc3ccccc3)n2Cc2ccc(Cl)cc2)n(C)c1=O` was tested, and the z-score was -0.333. `CCCc1cc(=O)[nH]c(SCC(=O)N2N=C(c3ccc(Cl)cc3)CC2c2ccco2)n1` (centres undefined) gave a z-score of -0.126. `CCOC(=O)CCSc1nc(C)c2cc(OC)ccc2n1` showed a z-score of -0.0662. For `Cc1cccc(NC(=O)CN(c2ccc(C(C)C)cc2)S(=O)(=O)c2c(C)nn(C)c2C)n1`, the z-score was 2.21. Molecule `O=C1C2C(c3ccccc3)C=CC(c3ccccc3)C2C(=O)N1c1ccncc1` (centres undefined) has a z-score of -0.325. Work on `Cc1cc(Cl)ccc1NC(=S)NCc1ccc(Cl)cc1` yielded a z-score of 0.0662. Molecule `Cc1cc(C(=O)OCC(=O)NC(C)(C)C)c2ccccc2n1` has a z-score of -0.284. `COc1ccc(OCCC(=O)OCC(=O)NCc2ccccc2)cc1` showed a z-score of -0.332. `CCc1ccc(NC(=O)N(CCCOC(C)C)C2CCN(C(C)=O)CC2)cc1` was tested, and the z-score was 0.807. With `Cc1nc2cc(Nc3nnc(-c4ccccc4)c4ccccc34)ccc2n1C` the z-score was -0.174.
